Screening results: PubChem, National Center for Advancing Translational Sciences (NCATS)
aSyn rescue: alpha-synuclein toxicity inhibition in yeast | AID 652106 | Yeast expressing alpha-synuclein, growth rescue, BacTiter-Glo, 24 h | 370,000 tested, 0.14% active | Potency, µM (top dose mostly 46.1 µM), for inactives: at the highest dose growth rescue (activation), usual class: activators; note: % of control where 0% means no effect; nearly all actives have a fitted effect of over 65% in size
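Screening used galactose-induced yeast with toxic alpha-synuclein levels, exposed to compound for 24 hr at 30 deg C. Cell growth, read with BacTiter-Glo luminescence, gave the measured signal.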
Abeta rescue: compounds reversing amyloid beta toxicity in yeast; yeast expressing A-beta42, growth rescue, OD600, 48 h; response scale: 0% DMSO, 100% iron-clioquinol control; Potency, µM (top dose mostly 46.1 µM), actives largely listed as activators; 410,000 tested, 0.063% active; note: nearly all actives have a fitted effect of over 55% in size
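Yeast growth medium received pinned compounds, then yeast cells expressing toxic A-beta were added; plates incubated at 30 C for 48 hr. Growth read as absorbance at 600 nm, normalized to DMSO and equimolar FeCl3 plus clioquinol controls.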
FUS yeast rescue: suppressors of FUS proteinopathy in yeast; S. cerevisiae FUS-expressing, growth rescue, OD600, 24 h; Potency, µM (titrated, usually from 76.6 µM), hits mostly activators; 390,000 tested, 0.24% active;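 note: plate controls were DMSO vehicle for no effect and reference control for full effect; nearly all actives have a fitted effect of over 55% in size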
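Quantitative HTS measuring growth restoration of FUS-toxic yeast. Galactose-induced cells (OD 0.005) were exposed 24hr at 30C to compounds at several concentrations, then absorbance at 600 nm was recorded.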
TDP43 rescue: inhibitors of TDP-43 toxicity in yeast; TDP-43 expressing yeast growth rescue, BacTiter-Glo, 24 h; Potency, µM (top dose mostly 46.1 µM), inactives show at the top dose growth rescue (activation), actives largely listed as activators; 410,000 tested, 1.8% active; AID 652104; note: % of control where 0% means no effect; nearly all actives have a fitted effect of over 50% in size
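Cell-based yeast growth screen: TDP-43 expression induced in galactose, inoculum OD600=0.02 after raffinose pregrowth to mid-log. Read-out BacTiter-Glo luminescence at 24 hr, 30 deg C; inhibition of toxicity seen as signal increase.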
Active calls of the source: *; i = inactive; ? = inconclusive; . = no result shown; [ ] = dose if it differs, or a comment. The list is not random: actives were taken first. Their share in the collection is about 2.1%. Calls come from the whole dose curve; as a rule, active = well fitted curve in the direction sought with a large enough effect; inconclusive = small, poorly fitted or top-dose-only effect, or another doubt; inactive = no such curve, though single readings can be large; an effect the other way counts as inactive or inconclusive. Potency is the fitted concentration of half-maximal effect.

SMILES	aSyn rescue	Abeta rescue	FUS yeast rescue	TDP43 rescue
O/N=C/c1cc(Br)cc(Br)c1OCc1ccccc1	14%	i	i	24%
COc1cc(S(=O)(=O)NCc2ccc3c(c2)OCO3)ccc1Cl	-10%	i	i	13µM*
Cc1cc(C)cc(N=c2c([N+](=O)[O-])nn(-c3ccc4c(c3)OCCO4)n2O)c1	-1%	i	i	9%
c1ccc2sc(-c3ccncc3)nc2c1	?	i	i	2%
O=C(NNC(=O)C(Cl)Cl)c1cnn(-c2ccccc2)c1C(F)(F)F	16µM*	i	i	-2%
COC1=C(Nc2ccc(OC)cc2)C(=O)c2ccccc2C1=O	-16%	i	i	18µM*
Cc1cc(Nc2ccc(C(C)C)cc2)nc(-n2nc(C)cc2C)n1	.	i	?	20µM*
COc1cc(NC(=S)NCCCN2CCOCC2)cc(OC)c1OC	0%	i	i	-6%
O=C(NCCc1csc(-c2cccnc2)n1)c1c(F)cccc1F	-1%	i	i	1%
O=C(CN1C(=O)c2ccccc2S1(=O)=O)N1CCN(c2cccc(Cl)c2)CC1	-13%	i	i	-13%
COC(=O)c1ccc(N2C(=O)CC(N(C)Cc3ccccc3)C2=O)cc1 (stereo unspecified)	-32%	i	i	7.1µM*
COc1cc(/C=N/N2CCOCC2)ccc1OCc1ccc(Cl)cc1	-1%	i	i	11µM*
Cc1ccc(C(=O)OCn2ncc(Cl)c(Cl)c2=O)cc1	-33%	i	i	3.2µM*
C/C(=N\Nc1cc(-c2ccccc2)nc(-c2ccc(Br)cc2)n1)c1cccc(N)c1	-2%	i	13µM*	27%
COC(=O)c1ccc(OCC2c3cc(OC)c(OC)cc3CCN2C(C)=O)cc1 (stereo unspecified)	6%	i	i	5%
O=C(CCCc1nc2ccccc2s1)NCc1ccccc1F	11%	i	i	8%
COc1ccc(CCNC(=O)Cn2cnc3c(cnn3C(C)(C)C)c2=O)cc1OC	-6%	i	i	2%
O=C(NCCSc1c[nH]c2ccccc12)c1ccccc1Cl	.	i	i	35µM*
O=C(Cc1cccs1)NNC(=S)NC(=O)c1ccccc1	?	?	.	22µM*
O=C1C=C(c2ccc(Br)c3ccccc23)C[C@@H](c2ccc3c(c2)OCO3)C1	-1%	i	i	5%
CCCn1c(-c2cccc(Br)c2)nc2ccccc21	.	i	i	26%
COc1ccc(OC)c(N(CC(=O)N2CCN(c3cc(Cl)ccc3C)CC2)S(C)(=O)=O)c1	2%	i	28µM*	-20%
CC(=O)n1c2c(c3ccccc31)OC(N)=C(C#N)C2c1ccc(C(C)C)cc1 (stereo unspecified)	20µM*	i	i	1%
O=C(N/N=C/c1c[nH]c2ccccc12)c1cccc(Cl)c1	-4%	i	i	13%
COc1ccc(C2C(C(C)=O)=C(O)C(=O)N2c2ccc(O)cc2)cc1 (stereo unspecified)	-1%	i	i	-17%
Cc1sc2ncn(CC(=O)N3CCN(c4cccc(Cl)c4)CC3)c(=O)c2c1S(=O)(=O)N1CCC(C)CC1	.	i	25µM*	2%
O=C(COC(=O)Cn1cnc2ccccc21)Nc1ccccc1C(F)(F)F	-8%	i	i	-15%
COc1ccc(C(=O)OCn2nnc3ccccc3c2=O)cc1	?	i	i	18µM*
O=C(NCc1cccc(Cl)c1)c1ccc(-c2cccnc2)c2ccoc12	3%	i	i	35µM*
S=c1[nH]nc(C2CCCCC2)n1/N=C/c1ccccc1Br	-14%	i	i	?
